# “And” between values parts separate entries of the source, which are not always exact repeats. Equal entries are not always repeated. The source made the active and inactive calls. Rule as the data show it, unless noted: active = inhibition above about 80%; inactive = the rest.
# Legend:
# [1] = viability loss with induced miR-34 in A549 – imaging, A549 dox-inducible miR-34, nuclei and caspase counts, primary screen (AID 1347080;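 active = compounds whose cell count with miR-34 switched on is under 0.7 times the count with it off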); details: A549 miR-34 inducible, Hoechst nuclei count, 48 h
# [2] = MELAS cybrid and Rieske KO viability enhancers – cell-based, MELAS cybrids, Rieske KO mouse fibroblasts, CellTiter-Glo, primary screen (AID 1508586;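 active = mean z-score across replicates of 1.96 or higher in either the MELAS or the Rieske mutant cell line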;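 also: z relative to plate mean and SD of compound and empty wells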); details: low glucose
# [3] = galactose survival enhancers in mitochondrial complex I cybrids – cell-based, galactose medium, ATP luminescence, primary screen (AID 1645843;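 active = z-score of at least 1.8 in each of two replicates, scored against plate mean and spread of sample wells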;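 also: positive z means more ATP and so rescue of galactose-driven cybrid death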); details: complex I mutant cybrid cells, 72 h, stronger effect = higher value
# [4] = growth inhibition, single agent or in combination, cell-based, chromothripsis tumors, cisplatin or BGB combos (AID 1671449); details: LFS_MB_P medulloblastoma cells;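 also: cells exposed for 96 hours; 0% = vehicle DMSO and 100% = killing by high DMSO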
# [5] = growth inhibition, single agent and combos, cell-based, chromothripsis tumors, cisplatin or BGB combos (AID 1671450); details: HDN33 neuroblastoma cells, stronger effect = higher value;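 also: cells exposed to compound for four days; 0% = vehicle DMSO and 100% = cell killing by high DMSO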
# [6] = growth inhibition, single agents and combos, ICB984, cell-based, cisplatin or BGB combos, synergistic combos for chromothripsis tumors (AID 1671451; call rule not given here;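 also: cells exposed for 96 hours before readout; 0% = vehicle DMSO and 100% = killing by high DMSO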); details: ICB984 medulloblastoma cells, drug combinations, stronger effect = higher value
# [7] = growth inhibition, single agents and combos, LFS_MB_1R, cell-based, cisplatin or BGB combos, synergistic combos for chromothripsis tumors (AID 1671452); details: LFS_MB_1R medulloblastoma cells, stronger effect = higher value;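 also: cells exposed for 96 hours before readout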
# [8] = growth inhibition, single agents and combos, HTB85, cell-based, BGB or cisplatin IC20 combos, synergistic combos for chromothripsis tumors (AID 1671453); details: HTB85 osteosarcoma cells, drug combinations, stronger effect = higher value;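 also: cells exposed for 96 hours before readout; 0% = vehicle DMSO and 100% = high DMSO killing control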
# [9] = growth inhibition, single agents and combos, CRL2098, cell-based, BGB or cisplatin IC20 combos, synergistic combos for chromothripsis tumors (AID 1671454); details: CRL2098 osteosarcoma cells, drug combinations, stronger effect = higher value;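 also: cells exposed for 96 h before readout; 0% = vehicle DMSO and 100% = killing by high DMSO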
# [10] = growth inhibition, single agents and combos, HD-MB03, cell-based, BGB or cisplatin IC20 combos, synergistic combos for chromothripsis tumors (AID 1671455; in the data active = inhibition above about 83%;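 also: 0% = vehicle DMSO and 100% = high DMSO as cytotoxic control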); details: HD-MB03 medulloblastoma cells, stronger effect = higher value
# [11] = growth inhibition, single agents and combos, UWB1.289, cell-based, BGB or cisplatin combos, synergistic combos for chromothripsis tumors (AID 1671456); details: UWB1.289 ovarian carcinoma cells, stronger effect = higher value;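 also: cells exposed to compound for four days; 0% = vehicle DMSO and 100% = killing by high DMSO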
# [12] = growth inhibition, single agents and combos, LFS_MB_2R, cell-based, cisplatin combos, synergistic combos for chromothripsis tumors (AID 1671457); details: LFS_MB_2R medulloblastoma cells, stronger effect = higher value;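 also: cells exposed to compound for four days before readout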
# [13] = growth inhibition, MDA-MB-436, cell-based, BGB or cisplatin combos, synergistic combos for chromothripsis tumors (AID 1671458; call rule not given here;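 also: cells exposed for 96 hours; 0% = vehicle DMSO and 100% = killing by high DMSO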); details: MDA-MB-436 breast carcinoma growth inhibition, drug combinations, stronger effect = higher value
# [14] = UWB1.289_BRCA1 ovarian cancer growth, cell-based, BGB or cisplatin combinations (AID 1671459); details: UWB1.289 BRCA1 ovarian carcinoma, drug combinations, stronger effect = higher value
# [15] = drug combination toxicity in non-malignant astrocytes – cell-based, BGB or cisplatin IC20 combos, cytotoxicity control for chromothriptic childhood tumor combination screen (AID 1671460); details: Human astrocytes, viability inhibition, drug combinations, at 0.5 µM, stronger effect = higher value;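 also: cells exposed to compounds for 96 hours before viability readout; 0% = vehicle and 100% = killing control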
# [16] = stronger effect = lower value, cell number ratio, induced over uninduced
# [17] = measured here: relative caspase fold change +Dox/-Dox
# [18] = measured here: total cells with miR-34 induction, stronger effect = lower value
# [19] = measured here: total cells without miR-34 induction
# [20] = MELAS cybrid survival, CellTiter-Glo 48 h, stronger effect = higher value
# [21] = Rieske KO mouse fibroblast survival, CellTiter-Glo 72 h
# [22] = measured here: combination with BGB IC40, at 0.05 µM
# [23] = measured here: combination with cisplatin, at 0.5 µM
# [24] = measured here: combination with cisplatin, at 5 µM
smiles,measurement,setting,value
CN(Cc1nc2ccc(Cl)cc2[nH]1)C(=O)c1n[nH]c2ccccc12,fold change,[1]; [16],0.846 (inactive)
same,fold change,[1]; [17],1.41
same,cell count,[1]; [18],6230
same,cell count,[1]; [19],7360
same,z-score,[2]; [20],-0.529 (inactive)
same,z-score,[2]; [21],0.953
same,z-score,[3],1.46 (inactive)
COc1ccc(-c2oc3ncnc(NCCO)c3c2-c2ccc(OC)cc2)cc1,fold change,[1]; [16],0.89 (inactive)
same,fold change,[1]; [17],0.844
same,cell count,[1]; [18],5740
same,cell count,[1]; [19],6450
same,z-score,[2]; [20],1.03
same,z-score,[2]; [21],11.9
same,z-score,[3],-1.77 (inactive)
O=C1CCC(CC(=O)N2CCc3[nH]nc(-c4ccc5c(c4)OCO5)c3C2)N1 (stereo not drawn),fold change,[1]; [16],0.953 (inactive)
same,fold change,[1]; [17],1.24
same,cell count,[1]; [18],9140
same,cell count,[1]; [19],9600
same,z-score,[2]; [20],-0.575 (inactive)
same,z-score,[2]; [21],-0.976
same,z-score,[3],-0.52 (inactive)
OC1(CNc2ncnc3nc[nH]c23)C2CC3CC(C2)CC1C3 (stereo not drawn),fold change,[1]; [16],0.887 (inactive)
same,fold change,[1]; [17],0.873
same,cell count,[1]; [18],8560
same,cell count,[1]; [19],9650
same,z-score,[2]; [20],-0.357 (inactive)
same,z-score,[2]; [21],-0.0569
same,z-score,[3],-0.575 (inactive)
Cc1cn(C2C=CC(CO)O2)c(=O)[nH]c1=O (stereo not drawn),fold change,[1]; [16],0.962 (inactive) and 0.935 (inactive)
same,fold change,[1]; [17],1.05 and 0.911
same,cell count,[1]; [18],8970 and 7330
same,cell count,[1]; [19],9320 and 7840
same,z-score,[2]; [20],-0.48 (inactive)
same,z-score,[2]; [21],0.518
same,z-score,[3],0.42 (inactive)
same,inhibition,"[4]; at 0.5 µM, stronger effect = higher value",-20.9% (inactive)
same,inhibition,"[4]; measured here: combination with BGB IC20, at 0.005 µM",-5.29%
same,inhibition,"[4]; measured here: combination with BGB IC40, at 0.005 µM",-35%
same,inhibition,[4]; [22],-15.2%
same,inhibition,"[4]; measured here: combination with cisplatin, at 0.5 µM, stronger effect = higher value",-28.2%
same,inhibition,"[4]; measured here: combination with cisplatin, at 5 µM, stronger effect = higher value",-24.4%
same,inhibition,"[5]; BGB combo, at 5 µM",-42.2%
same,inhibition,[5]; at 0.5 µM,-34.4% (inactive)
same,inhibition,"[5]; cisplatin combo, at 5 µM",-46.6%
same,inhibition,"[5]; measured here: with BGB IC20 combination, at 0.5 µM",-50.9%
same,inhibition,"[5]; measured here: with cisplatin IC20 combination, at 0.5 µM",-24.2%
same,inhibition,"[5]; single agent, at 5 µM",-41%
same,inhibition,"[6]; BGB IC20 combo, at 0.005 µM",-4.4%
same,inhibition,"[6]; BGB IC40 combo, at 0.005 µM",-46.7%
same,inhibition,"[6]; BGB IC40 combo, at 0.05 µM",-3.74%
same,inhibition,[6]; at 0.5 µM,-26.7% (inactive)
same,inhibition,"[6]; cisplatin combo, at 0.05 µM",-6.64%
same,inhibition,"[6]; cisplatin combo, at 0.5 µM",-35.4%
same,inhibition,"[6]; cisplatin combo, at 5 µM",-36.2%
same,inhibition,"[6]; measured here: 5 uM single agent, at 5 µM",-29.8%
same,inhibition,[7]; at 0.5 µM,-29.1% (inactive)
same,inhibition,[7]; [22],-18.5%
same,inhibition,[7]; [23],-42.3%
same,inhibition,[7]; [24],-74.7%
same,inhibition,[8]; at 0.5 µM,-32.3% (inactive)
same,inhibition,"[8]; measured here: with BGB IC20, at 0.5 µM",-52.5%
same,inhibition,"[8]; measured here: with BGB IC20, at 5 µM",-73.7%
same,inhibition,"[8]; measured here: with cisplatin IC20, at 0.5 µM",-25.1%
same,inhibition,"[8]; measured here: with cisplatin IC20, at 5 µM",-14.5%
same,inhibition,"[8]; single agent, at 5 µM",6.05%
same,inhibition,[9]; at 0.5 µM,-98.7% (inactive)
same,inhibition,"[9]; measured here: combination with BGB at IC20, at 0.5 µM",-91.8%
same,inhibition,"[9]; measured here: combination with cisplatin at IC20, at 0.5 µM",-105%
same,inhibition,[10]; at 0.5 µM,-18.8% (inactive)
same,inhibition,"[10]; measured here: combo with BGB at IC20, at 0.5 µM",-15.9%
same,inhibition,"[10]; measured here: combo with cisplatin at IC20, at 0.5 µM",-28%
same,inhibition,[11]; at 0.5 µM,-10.5% (inactive)
same,inhibition,"[11]; measured here: inhibition with BGB combination, at 0.05 µM",-4.7%
same,inhibition,"[11]; measured here: inhibition with cisplatin combination, at 0.05 µM",-16.8%
same,inhibition,[12]; at 0.5 µM,-12.5% (inactive)
same,inhibition,[12]; [23],-17.8%
same,inhibition,[12]; [24],-34.1%
same,inhibition,[13]; at 0.5 µM,-24% (inactive)
same,inhibition,"[13]; measured here: BGB combination, at 0.5 µM",-19.7%
same,inhibition,"[13]; measured here: BGB combination, at 5 µM",-23.5%
same,inhibition,"[13]; measured here: cisplatin combination, at 0.5 µM",-37.6%
same,inhibition,"[13]; measured here: cisplatin combination, at 5 µM",-21%
same,inhibition,"[14]; BGB combination, concentration series, at 5 µM",-25.5%
same,inhibition,[14]; at 0.5 µM,-15.9% (inactive)
same,inhibition,"[14]; cisplatin combination, concentration series, at 5 µM",-8.88%
same,inhibition,[15],-7.19% (inactive)
same,inhibition,[15]; measured here: combo with BGB IC20,-8.45%
same,inhibition,[15]; measured here: combo with cisplatin IC20,-23.8%

# Source: PubChem BioAssay
